Assay results as given in PubChem BioAssay AID1625 (Sanford-Burnham Center for Chemical Genomics, 2009).
The whole screen tested about 190,000 compounds, of which about 570 (0.3%) were called active.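 Rule for the calls: active = z-score above 3 at 5 µM with at least 500 cells counted in the well; inconclusive = wells under 500 cells, flagged as cytotoxic or low count; inactive = the rest.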 For the sample, actives were picked, then their nearest neighbours and some compounds at random.

Experiment: up-regulation of insulin promoter-GFP reporter – imaging, high-content screening, mouse beta cells (AID 1625);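 for cell count: total cells summed across four imaged fields per well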
Details: MIN6 insulin promoter-GFP reporter, at 5 µM; cell count: measured here: cytotoxicity, nuclei count; z-score: stronger effect = higher value

Compound	cell count [cells]	z-score
CC(C)N1CCC(NC(=O)Nc2ccccc2)CC1	1410	-0.24 (inactive)
COC(=O)c1sccc1NC(=O)COc1ccc(Cl)cc1	2220	-0.38 (inactive)
COc1c(C=O)c(CCN(C)C(=O)c2ccc(F)cc2)cc2c1OCO2	1010	0.62 (inactive)
CS(=O)(=O)c1ccc2nnn(OCC(=O)Nc3cccc(C#N)c3)c2c1	1340	-0.14 (inactive)
CN1CCN(c2ccc(S(=O)(=O)N3CCOCC3)cc2NC(=O)CCc2ccccc2)CC1	1040	0.32 (inactive)
COCCNC(=O)c1onc(CSc2cccc(C)c2)c1C(=O)O	1620	3.82 (active)
CC(=O)N(OCc1ccc(OC(C)C)c(Cl)c1)C(C)=O	1050	-0.14 (inactive)
O=c1c(-c2ccc(Cl)cc2)[n+]([O-])c2ccccc2n1OCc1nc2ccccc2[nH]1	1200	-1.15 (inactive)
O=C(NCCCN1CCCCCC1)C1CC(=O)N(C2CCCC2)C1 (stereo not given)	1560	4.02 (active)
CCOC(=O)C1CCN(C(=O)Nc2cccc(OC)c2)CC1	1010	-0.44 (inactive)
Cc1oc(-c2ccccc2F)nc1CS(=O)(=O)CC(=O)NCCCN(C)C1CCCCC1	1560	0.14 (inactive)
O=C(CSc1nnc(-c2ccc(NS(=O)(=O)c3ccccc3)cc2)o1)NCC1CCCO1 (stereo not given)	1210	0.05 (inactive)
CCCCN(CCCC)CC(O)Cn1c2ccccc2c(=O)c2ccccc21 (stereo not given)	1110	-0.27 (inactive)
Cc1ccc(C(=O)NC(=S)NCc2cccnc2)cc1	1660	1.63 (inactive)
COC(=O)c1scc(S(=O)(=O)C(C)(C)C)c1-n1cccc1	1430	0.89 (inactive)
CCOc1cc2c(cc1OCC)C(C(=O)O)C(c1ccc(OC)c(O)c1)N(C)C2=O (stereo not given)	1550	0.1 (inactive)
O=C(Cc1nn[nH]n1)NCCC1=CCCCC1	1260	-0.63 (inactive)
Nc1nc(O)c(CC(=O)O)s1	1490	-0.64 (inactive)
O=C(O)CC1=C(Nc2ccccc2)C(=O)N(c2ccccc2)C1c1ccc(Cl)cc1 (stereo not given)	1370	-0.28 (inactive)
CCN(CC(=O)Nc1cccc(S(N)(=O)=O)c1)Cc1nc2ccccc2c(=O)[nH]1	1090	0.21 (inactive)
CC1=NNC(=O)C1CC(=O)N/N=C/c1ccncc1 (stereo not given)	1010	1.19 (inactive)
Cc1[nH]n(-c2ccc([N+](=O)[O-])cc2)c(=O)c1C=NCCN1CCN(C(=O)c2ccccc2F)CC1	1450	4.48 (active)
Cc1ccc(-n2c(Cc3cccs3)nnc2SCC(=O)OC(C)C)cc1	993	3.05 (active)
COc1ccc([N+](=O)[O-])cc1N(CC(O)CN(CC(C)C)CC(C)C)S(=O)(=O)c1ccc(C)cc1 (stereo not given)	984	0.3 (inactive)
O=C(NCCc1ccccn1)c1cccnc1Oc1ccc(Cl)cc1	1560	-0.11 (inactive)
